Reference: PubChem BioAssay
Calls of active or inactive are those of the source. The rule behind the calls is not given here.

Target: Pantothenate synthetase (Mycobacterium tuberculosis (strain ATCC 25618 / H37Rv)) (UniProt P9WIL5)
Experiment: Recombinant Mtb pantothenate synthetase (PanC) inhibitors, coupled enzyme, confirmatory (AID 375);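 note: 0% = full reaction with vehicle and 100% = no enzyme background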
Details: coupled enzyme assay; at 10 µM, hits give high values

Pantothenate synthetase (Mycobacterium tuberculosis (strain ATCC 25618 / H37Rv)), sequence (P9WIL5 whole entry, looked up): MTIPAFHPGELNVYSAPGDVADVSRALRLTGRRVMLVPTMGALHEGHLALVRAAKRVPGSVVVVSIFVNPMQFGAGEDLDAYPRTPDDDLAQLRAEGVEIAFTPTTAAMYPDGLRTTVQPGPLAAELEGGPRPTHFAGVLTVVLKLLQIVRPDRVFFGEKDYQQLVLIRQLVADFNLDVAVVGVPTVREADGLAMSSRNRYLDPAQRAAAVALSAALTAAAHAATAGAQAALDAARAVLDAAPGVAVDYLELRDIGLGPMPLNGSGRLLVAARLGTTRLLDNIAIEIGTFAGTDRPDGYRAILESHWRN

| SMILES | inhibition |
| --- | --- |
| COc1cc2[nH]c3c(=O)n(CCN(C(C)C)C(C)C)cnc3c2cc1OC | 10% (inactive) |
| Cn1nc(-c2ccc(C(=O)NCC3CCCO3)cc2)c2ccccc2c1=O (stereo not given) | 4% (inactive) |
| COc1ccc(/C(O)=C2/C(=O)C(=O)N(CC3CCCO3)C2c2cccc(OC)c2)cc1 (stereo not given) | 0% (inactive) |
| CCCc1cc(C(=O)Nc2ccc(C(C)=O)cc2)no1 | 0% (inactive) |
| O=C(c1ccc(CNS(=O)(=O)c2cccc(C(F)(F)F)c2)cc1)N1CCOCC1 | 0% (inactive) |
| Cc1ccc(N2C(=O)c3ccccc3C2O)nc1 (stereo not given) | 1% (inactive) |
| C=C(Cl)COc1ccc2c(C)cc(=O)oc2c1 | 2% (inactive) |
| CCNc1ccc(S(=O)(=O)C(F)(F)F)cc1NC(=O)C12CCC(CC1)C2 | 0% (inactive) |
| CC1Cc2ccccc2N1CC(=O)NC(=O)NCc1ccco1 (stereo not given) | 2% (inactive) |
| CCN(CC)Cc1c(C(=O)OC)nnn1-c1nonc1N | 0% (inactive) |
| CC1CCC(C(=O)NC(C(=O)NCCN2CCC(C)CC2)C(C)C)CC1 (stereo not given) | 0% (inactive) |
| O=C(Nc1nccs1)NC(C(F)(F)F)C(F)(F)F | 7% (inactive) |
| COc1ccc2[nH]c(=O)c(CN(C(=O)c3cccnc3)c3ccccc3OC)cc2c1 | 1% (inactive) |
| COc1cc(OC)cc(-c2nc(N)n[nH]2)c1 | 0% (inactive) |
| O=C1NC2=C(C(=O)CCC2)C(c2ccc3ncccc3c2)N1 (stereo not given) | 0% (inactive) |
| C=CCSc1nc(N)c2c(C)c(C)sc2n1 | 0% (inactive) |
| O=C1CCn2nc(-c3ccc(Cl)cc3)cc2N1 | 0% (inactive) |
| COc1ccc(N2C(=O)CC(N3CCCC4CCCCC43)C2=O)cc1 (stereo not given) | 0% (inactive) |
| O=C(c1ccco1)N1CCN(c2nc(C(F)(F)F)nc3c2nnn3Cc2ccccc2)CC1 | 0% (inactive) |
| CC(C)(C)c1cc(NC(=O)c2cc(F)c(F)c(F)c2F)no1 | 0% (inactive) |

| SMILES | inhibition |
| --- | --- |
| CC1CN(C(=O)CSc2nnc(-c3ccncc3)n2-c2ccccc2)CC(C)O1 (stereo not given) | 1% (inactive) |
| CCOc1ccc(-c2nnc(N(CC)C(=O)C3CCC3)s2)cc1 | 11% (inactive) |
| CCSc1nnc(NC(=O)c2ccc(C)o2)s1 | 9% (inactive) |
| COc1ccc(CN(C)CC(=O)c2c(N)n(Cc3ccccc3)c(=O)n(C)c2=O)c(OC)c1 | 0% (inactive) |
| Cn1cccc1-c1nc2ccc(NC(=O)c3ccco3)cc2[nH]1 | 6% (inactive) |
| O=C1CSC(=Nc2ccc(O)cc2)N1c1ccc(O)cc1 | 0% (inactive) |
| COc1ccc(C(=O)NCCCCCC(=O)O)cc1OC | 0% (inactive) |
| COc1ccccc1OCCOc1ccccc1/C=N/n1cnnc1 | 6% (inactive) |
| O=C1c2ccccc2CN1CCNS(=O)(=O)c1ccc(Cl)cc1 | 9% (inactive) |
| CCOn1c(=O)c(=O)n(OCc2ccccc2)c2ccccc21 | 0% (inactive) |
| Cc1cc(/N=C/N(C)C)on1 | 0% (inactive) |
| COC(=O)Cn1c2ccccc2c2nc(C)sc21 | 0% (inactive) |
| O=C(NO)c1ccccc1O | 0% (inactive) |
| Cc1cc(Cn2ccnc2)c(C)cc1Cn1ccnc1 | 1% (inactive) |
| CN(C)S(=O)(=O)NC(c1ccccc1)c1ccccc1 | 4% (inactive) |
| CC(C)(C)N(Cc1cc2ccccc2[nH]c1=O)C(=O)C1CCCCC1 | 3% (inactive) |
| CC(C)Oc1ccc(N2CC(C(=O)Nc3ccccc3F)CC2=O)cc1 (stereo not given) | 0% (inactive) |
| O=S(=O)(c1ccccc1)c1nc(-c2ccco2)oc1NCCCN1CCOCC1 | 0% (inactive) |
| CCCCn1c(CN2CCN(c3ccccc3)CC2)nc2c1c(=O)n(C)c(=O)n2C | 0% (inactive) |
| Cc1c(C#N)c2ncnc(-c3ccccc3)c2n1-c1ccccc1 | 0% (inactive) |
